Source: PubChem BioAssay (National Center for Advancing Translational Sciences (NCATS))
Lassa entry inh = qHTS for Inhibitors of binding or entry into cells for Lassa Virus | Lassa virus pseudotype entry inhibition, cell reporter | Potency, µM (doses to about 37.9 µM), inactives show at the highest dose activity change, negative = inhibition, usual class: inhibitors | 300,000 compounds, 1.2% hits | AID 540256, 2011; calls by dose curve; tested in HEK293 cells; further: potency means the concentration at half of the fitted maximal effect; nearly all actives have a fitted effect of over 50% in size
FMDV antiviral = High Throughput Screening for Foot and Mouth Disease Virus Antivirals. 410,000 compounds, 1.2% hits. FMDV antiviral cell-based qHTS. Potency, µM (titrated, usually from 57.9 µM), without a hit: top-dose activity change, negative = inhibition, usual class: inhibitors; calls by dose curve; tested in HEK293T cells; further: read-out not given here; potency means the concentration at half of the fitted maximal effect; nearly all actives have a fitted effect of over 45% in size
HCMV inh = qHTS Assay for inhibitors of the human cytomegalovirus (HCMV); 410,000 compounds, 4.5% hits; activity change, negative = inhibition, % at 57.5 µM; HFF cells, HCMV-luciferase reporter, 72 h; hits give low values; in the data active means activity change below about -60%; inconclusive means no clear call, values can overlap the other calls; inactive means above about -39%
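Compounds were evaluated in HFFs infected with an HCMV luciferase reporter virus (MOI 1 PFU/cell). Luciferase in lysates collected 72 h post infection served as the replication measure.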
MARV entry inh = qHTS for inhibitors of binding or entry into cells for Marburg Virus | Marburg virus pseudotyped entry inhibition, cell reporter | Potency, µM (doses to about 37.8 µM), inactives show at the top dose activity change, negative = inhibition, actives largely listed as inhibitors | 300,000 compounds, 1.8% hits; calls by dose curve; tested in HEK293 cells; further: potency means the concentration at half of the fitted maximal effect
* hit, by the source's call; ? = inconclusive; . = no result shown; + = active, no number; [ ] = dose if it differs, or a comment. Compounds with a hit are over-represented: about 6.2% of the library has one in this group of screens. On the % scale 0 is the no-effect control and ±100 the full control effect.

SMILES	Lassa entry inh	FMDV antiviral	HCMV inh	MARV entry inh
CN[C@H]1C[C@@H](N)[C@H](O)[C@@H](O[C@@H]2O[C@H](CO)[C@H](O)[C@@H]3OC4(O[C@H]23)O[C@H](C(N)CO)[C@H](O)[C@H](O)[C@H]4O)[C@@H]1O (some centres not stated)	.	9%	.	.
Cc1ccc(CCNC(=O)CCCn2c(=O)c3ccccc3n(Cc3ccccc3C)c2=O)cc1	-27%[46.1 µM]	-15%	-13	-12%[46.1 µM]
COc1cc(/C=N/NC(=O)c2c(-c3c(Cl)cccc3Cl)noc2C)ccc1OCC(N)=O	4%[46.1 µM]	17%	-5	-11%[46.1 µM]
Cc1ccccc1NC(=O)c1cc2c(-c3ccccc3)nn(-c3ccccc3)c2s1	8%[46.1 µM]	-18%	-10	-7%[46.1 µM]
COc1ccc(-c2noc(C3CCCN(C(=O)c4ccccc4OC)C3)n2)cc1 (configuration not stated)	-24%[46.1 µM]	-29%	-84*	?
CN(CCC#N)Cc1cc(=O)oc2ccc3ccccc3c12	21%[46.1 µM]	-24%	-62*	-15%[46.1 µM]
CCOC(=O)[C@]12Cc3cc(Cl)ccc3[C@H]1N(C1CCCCC1)C(=O)c1ccccc12	.	4.5µM*	.	.
CCOC(=O)N1CCN(S(=O)(=O)c2ccc(C(=O)NNc3nc4ccc(Cl)cc4s3)cc2)CC1	?	?	.	18µM*
C=CCn1c(SCC(=O)/C(C#N)=C(\C)N)nc2sc(CC)cc2c1=O	?	22µM*	-4	?
Nc1nccc(-c2ccc(-n3cnc4ccccc43)cc2)n1	22%	14%	-70*	?
Cc1ccc(C(=O)Nc2c(-c3cccs3)nc3cc(C)ccn23)cc1	19%	-3%	-8	?
Cc1nnc(Nc2ccccn2)c2ccccc12	4%	20%	-60*	13%
CCC(COC)NC(=O)c1cnn(-c2ncc3c(n2)-c2ccccc2CC3)c1C (configuration not stated)	.	29%	.	.
COc1cc(NC(=O)C(NC(=O)C2CCC(C)CC2)C(C)C)cc(OC)c1OC (configuration not stated)	0%[46.1 µM]	-11%	14	?
CC[C@H]1OC(=O)[C@H](C)C(=O)[C@H](C)[C@@H](O[C@@H]2O[C@H](C)C[C@H](N(C)C)[C@H]2O)[C@](C)(OC)C[C@@H](C)C(=O)[C@H](C)[C@H]2N(CCCCn3cnc(-c4cccnc4)c3)C(=O)O[C@]12C	.	-10%	.	.
Clc1ccc(CNc2nc(CN3CCOCC3)nc3scc(-c4ccccc4)c23)cc1	?	14µM*	-21	20µM*
CSc1cccc(NS(=O)(=O)c2ccc(F)cc2)c1	24%	41%	-10	9%
Cc1ccc(N2C(=O)c3ccccc3NC2(C(=O)O)c2ccccc2)cc1Cl (configuration not stated)	.	42%	-98*	.
CCCCNc1nc(Oc2ccc(=O)n(C)n2)nc(N(C)C)n1	14%[46.1 µM]	4%	33	1%[46.1 µM]
Oc1ccc(-c2nc3c4c(ncn3n2)-c2ccccc2CC42CCCC2)cc1	9%	25µM*	-65*	1%
Cc1cc(C)cc([C@H]2C[C@]34CN(C(=O)OC(C)(C)C)S(=O)(=O)[C@H]3C[C@H]2O4)c1	.	.	-12	.
CCN1CCOC(=O)C1CC(=O)Nc1ccc(C)c(Cl)c1 (configuration not stated)	-1%[46.1 µM]	-16%	-2	0%[46.1 µM]
CN(C)CCCn1c(-c2nonc2N)nc2cnccc21	4%	.	.	.
COc1ccc2c(c1)c1c(c(=O)n(Cc3ccccc3)c(=O)n1Cc1ccc(C)cc1)n2C	5%[46.1 µM]	9%	0	.
Cc1cc(N=Cc2c(O)n(-c3ccc(C)c(C)c3)c(=O)c3ccccc23)no1	-15%	.	-64*	4%
SMILES	Lassa entry inh	FMDV antiviral	HCMV inh	MARV entry inh
CCc1ccccc1NC(=O)c1ccc2c(c1)nnn2C1CCCC1	1%[46.1 µM]	-8%	-22	.
CC1CN(S(=O)(=O)c2cc(C(=O)NCCC3=CCCCC3)ccc2Cl)CC(C)O1 (configuration not stated)	?	-18%	-82*	-26%[46.1 µM]
COc1cccc(-c2onc3ccc(C(C)=O)cc23)c1	.	16%	-70*	.
CCCc1cc(=O)n2nc(N3CCC(C(=O)N4CCN(c5ccc(OC)cc5)CC4)CC3)sc2n1	.	?	-87*	.
Cc1ccccc1-n1c(-c2ccco2)n[nH]c1=S	11%	-12%	9	?
CCC(=O)[C@@H](C)[C@@H](O)[C@H](C)C[C@@H](C)C1OC(=O)C[C@@]2(O)CC=C(C)C(O2)C(C)=CCCC[C@H](O[C@H]2C[C@@H](OC(N)=O)[C@H](O)[C@@H](C)O2)C=C[C@H](C)C[C@H]1C (some centres not stated)	.	18µM*	.	.
CNc1ccc(C(=O)CC(O)CCC(C)C2OC(=O)CC(O)CC(=O)CC(O)CC(O)CC(O)CC(O)CC3(O)CC(O)C(C(=O)OC)C(CC(O[C@@H]4O[C@H](C)[C@@H](O)[C@H](N)[C@@H]4O)/C=C/C=C/C=C/C=C/C=C/C=C/C=C/C2C)O3)cc1 (some centres not stated)	.	11%	.	.
CCOC(=O)C(C)(C)N(Cc1ccc(C)cc1)S(=O)(=O)c1ccc(Cl)c([N+](=O)[O-])c1	?	25µM*	-35	?
COc1cccc(Nc2nnc(SCC(=O)Nc3sccc3C(N)=O)s2)c1	.	16µM*	?	.
Cc1nn(Cc2ccc(Cl)cc2)c(C)c1NC(=O)c1noc2c1CCc1ccccc1-2	-15%[46.1 µM]	40µM*	36	17%[46.1 µM]
NCCCNc1nc(N)c([N+](=O)[O-])c(NC2CCCCC2)n1	.	?	-97*	.
CC(CCN1CCCCc2nc(C)c(C)cc21)=NO[C@@H](C)CN1CCCCc2nc(C)c(C)cc21	?	.	.	6%[14.2 µM]
CCc1ccccc1NC(=O)C(=O)NCCc1sc(-c2cccc(C)c2)nc1C	-30%[46.1 µM]	-4%	-30	.
Cc1cnc(-n2ncc(C(=O)NCC(C)(C)N3CCOCC3)c2C)nc1-c1cccs1	.	-2%	.	.
O=C1[C@H]2[C@@H]3[C@@H](O)[C@H](O)CC(=NOCc4ccccc4)[C@H]3CC[C@H]2C(=O)N1C1CCCCC1	?	.	.	-25%[14.2 µM]
CC1CCC(NC(=O)c2ccc3c(c2)OCO3)CC1 (configuration not stated)	3.5µM*	-25%	32	?
CCOc1ccc(CCNC(=O)c2cc3cc4ccc(OC)cc4nc3s2)cc1OCC	-7%[46.1 µM]	-19%	-13	?
CCC(=O)OCOc1ccc(/C=C2/CCC(CN(C)C)C2=O)cc1 (configuration not stated)	?	32µM*	?	?
CCN(C(=O)/C=C/c1ccc2c(c1)OCO2)c1ccccc1	0%	10%	-71*	23%
COc1ccc(-c2nc3cc(NC(=O)Cc4ccc(Cl)cc4)ccc3o2)cc1OC	?	-20%	-94*	.
CCOc1ccc(CCNC(=O)COC(=O)/C=C/c2ccccc2)cc1OCC	11%	-18%	-87*	-15%
Cc1ccc2c(=O)cc(C(=O)Nc3ccc(S(=O)(=O)Nc4nc(C)cc(C)n4)cc3)oc2c1	21%[46.1 µM]	10%	11	9%[46.1 µM]
COc1ccc(C(CNC(=O)C(CCSC)NC(=O)c2ccccc2OC)N2CCCCC2)cc1 (configuration not stated)	9%	6%	15	20%
COC(=O)/C=C1\Nc2ccc(Cl)cc2C(=O)NC1=O	.	.	18	.
O=C(CCCN1C(=O)c2ccccc2C1=O)N1CC[C@@H](c2ccccc2)C1	.	.	.	0%
Cc1ccc(Sc2cc(C)nc(-c3ccccn3)n2)cc1	?	41%	-76*	-21%[46.1 µM]
COC(=O)c1c(C)[nH]c(C(=O)/C=C/c2ccc(C)cc2)c1C	.	?	-90*	.
COC(=O)N(C)C[C@H]1OCc2cn(nn2)CCCC(=O)N([C@H](C)CO)C[C@@H]1C	.	.	21	.
